Data from PubChem BioAssay (NCI).
Compounds without any hit were thinned out: in the full panel of roughly 79,000, 15% have a hit. Cut-off read from the data, not from the text of the source: active = growth inhibition above about 70%; inactive = the rest.

Experiments:
[1] = NCI Yeast Anticancer Drug Screen. Data for the rad50 strain (AID 155);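 note: 0% = growth of vehicle-only cultures of the same strain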; conditions: S. cerevisiae rad50 strain growth inhibition; at 50.0 µM; hits give high values
Procedure, shortened: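 Compounds were tested on a yeast strain with an engineered DNA damage repair alteration; the reported value is growth inhibition normalised to vehicle treatment.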

[2] = NCI Yeast Anticancer Drug Screen. Data for the mec2-1 strain (AID 157); conditions: S. cerevisiae mec2-1 strain, at 50.0 µM, hits give high values
Procedure, shortened: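 Each compound was tested on mec2-1 yeast, a strain altered in DNA damage repair or cell cycle control. Growth inhibition is reported relative to vehicle.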

[3] = NCI Yeast Anticancer Drug Screen. Data for the sgs1 mgt1 strain (AID 161);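 note: 0% = growth of cultures given vehicle only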; conditions: S. cerevisiae sgs1 mgt1 strain, at 50.0 µM, hits give high values
Procedure, shortened: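 Read-out: growth inhibition vs vehicle controls. Cells: mutant yeast strain deficient in DNA damage repair.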

[4] = NCI Yeast Anticancer Drug Screen. Data for the cln2 rad14 strain (AID 165);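 note: 0% = growth equal to vehicle treated cultures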; conditions: S. cerevisiae cln2 rad14 strain, at 50.0 µM, hits give high values
Procedure, shortened: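 Test compounds were added to cln2 rad14 yeast cultures; inhibition of growth was then determined by comparison with vehicle treatment.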

[5] = NCI Yeast Anticancer Drug Screen. Data for the bub3 strain (AID 167); conditions: S. cerevisiae bub3 mutant strain, at 50.0 µM, hits give high values
Procedure, shortened: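 Growth of a checkpoint-deficient yeast mutant is measured after compound exposure. Values represent inhibition relative to vehicle.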

[6] = NCI Yeast Anticancer Drug Screen. Data for the mlh1 rad18 strain (AID 175); conditions: S. cerevisiae mlh1 rad18 strain growth inhibition; at 50.0 µM; hits give high values
Procedure, shortened: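 Inhibition values reflect reduced growth of mutant yeast versus vehicle-treated controls following compound exposure; the mutations affect DNA damage repair.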

Measured: growth inhibition

O=c1/c(=C/c2ccc(Cl)cc2)sc2nc(-c3ccccc3)nn12
inactive: [1] 0.85% | [2] 7.75% | [3] 8.8% | [4] -6.75% | [5] -12.8% | [6] 23.6%

NS(=O)(=O)c1ccc(N=C2C(=O)Nc3ccccc32)cc1
inactive: [1] 1.05% | [2] -6.1% | [3] -14.6% | [4] 17.6% | [5] -23.8% | [6] 4.95%

CC1CC2=Cc3c(O)c(O)cc(O)c3C(=O)C2=CO1 (stereo unspecified)
inactive: [1] -5.5% | [2] -31.7% | [3] -19.7% | [4] -11.6% | [5] -5.7% | [6] -19.1%

COc1ccc(S(=O)(=O)/N=C(/C2CC3=CCC4C5CCC(=O)C5(C)CC(=O)C4C3(C)C2)N2CCCC2)cc1 (stereo unspecified)
inactive: [1] 5.75% | [2] 4.9% | [3] 1.85% | [4] -11.6% | [5] -1.35% | [6] -18%

O=Cc1ccc(N2OC(c3ccc([N+](=O)[O-])cc3)C(c3ccc([N+](=O)[O-])cc3)C2c2ccc([N+](=O)[O-])cc2)cc1 (stereo unspecified)
inactive: [1] 13.2% | [2] -1.75% | [3] 14.7% | [4] 25.4% | [5] 0.95% | [6] 28.9%

COC(=O)C1C(O)C(C(=O)OC)C(C)N(C)C1C (stereo unspecified)
inactive: [1] 7.35% | [2] -14.4% | [3] -41.5% | [4] -26.1% | [5] -18.2% | [6] -4.45%

Nc1c(Cl)ncnc1NCCN1CCOCC1
inactive: [1] -3.85% | [2] 1.9% | [3] 1.55% | [4] -22.1% | [5] -17.5% | [6] -18.4%

c1ccc(C2Nc3ccccc3NC2c2ccccc2)cc1 (stereo unspecified)
inactive: [1] 29.5% | [2] 5.75% | [3] 24.4% | [4] 20.9% | [5] 60.6% | [6] 56.8%

Cc1ccc(S(=O)(=O)Nc2cc3c(cc2NC(=O)C(F)(F)F)-c2ccccc2C3)cc1
inactive: [1] 52.8% | [2] -9% | [3] 38.8% | [4] -7.4% | [5] -1.25% | [6] 46%

COc1ccc(NC(C)=O)c([N+](=O)[O-])c1
inactive: [1] 23.3% | [2] 0.25% | [3] 19.3% | [4] 16.3% | [5] -8.35% | [6] 6.3%

CC(C)C(=O)Nc1ccccc1-c1ccccc1
inactive: [1] 14.3% | [2] -1.45% | [3] -9.35% | [4] -1.4% | [5] 0.05% | [6] 8.8%

CC(C)(C)OC(=O)Cc1ccc([N+](=O)[O-])cc1
inactive: [1] 2% | [2] -19.6% | [3] -10.7% | [4] -5.85% | [5] -3.05% | [6] -17.7%

Cc1sc2[nH]c(=O)oc(=O)c2c1C
inactive: [1] 44% | [2] -10.1% | [3] 36.2% | [4] 30.1% | [5] 10.5% | [6] 55.8%

Cc1ccc(Nc2nnc(Nc3ccc(C)cn3)c3ccccc23)nc1
inactive: [1] -10.7% | [2] -12.4% | [3] -4.55% | [4] -18.8% | [5] 4.1% | [6] -7.95%

O=S(=O)(O)c1cc(Cl)c(O)c(Cl)c1
inactive: [1] 7.25% | [2] -21.8% | [3] 9.15% | [4] -41.9% | [5] 6.8% | [6] 23.2%

N=C(N)SCCSC(=N)N
inactive: [1] -13.5% | [2] -8.4% | [3] -30.6% | [4] 9.7% | [5] -16.4% | [6] 12.9%

C/C(=N\NC(=S)Nc1cccc2cccc(S(=O)(=O)O)c12)c1ccccn1
inactive: [1] 3.4% | [2] -0.35% | [3] -18.2% | [4] -5.55% | [5] -7.4% | [6] 2.85%

Cc1cnc2ccccc2c1
inactive: [1] -12.2% | [2] -2.15% | [3] -5.45% | [4] 4.35% | [5] 0.45% | [6] 2.8%

O=C(NNC(=S)S)c1ccncc1
inactive: [1] 7.5% | [2] 2.4% | [3] -1.2% | [4] -8.95% | [5] 11.7% | [6] 21.9%

CC1=C/C(=N\O)C(C(O)(C(F)(F)F)C(F)(F)F)C(C)(C)C1 (stereo unspecified)
inactive: [1] -37.7% | [2] -39% | [3] -17.4% | [4] -12.5% | [5] -7.35% | [6] 2.9%

CN(C)c1nc(S(C)(=O)=O)nc2nc(S(C)(=O)=O)[nH]c12
inactive: [1] 2.45% | [2] -19.1% | [3] -4% | [4] -47% | [5] 1.95% | [6] -17.6%

Cc1ccc(-c2cc(-c3cc(-c4ccc(C)cc4)nc(N)n3)nc(N)n2)cc1
inactive: [1] 3.7% | [2] -13.4% | [3] -20.1% | [4] -13.2% | [5] -25.1% | [6] -13%

O=Cc1ccccc1CCn1c(=O)c2cc3c(=O)n(CCc4ccccc4C=O)c(=O)c3cc2c1=O
inactive: [1] 33.7% | [2] 18.9% | [3] 11.8% | [4] -11.8% | [5] -4.35% | [6] 18.8%

CCC(/C=C/c1ccccc1)=N\NC(=O)c1ccc(Cl)cc1
inactive: [1] 16.2% | [2] 5.5% | [3] 7.5% | [4] 1.7% | [5] 19.9% | [6] 7.95%

C[Si](C)(C)C#CC(O)CS(=O)c1ccccc1 (stereo unspecified)
inactive: [1] -19.5% | [2] -19.4% | [3] -13.3% | [4] -3.7% | [5] -6.45% | [6] -17.1%

Nc1nc(SCC(=O)O)nc2nc[nH]c12
inactive: [1] -0.15% | [2] 3.15% | [3] -13.3% | [4] -32% | [5] -7.5% | [6] 4.95%

Nc1ccc(COCCOCc2ccc(N)cc2)cc1
inactive: [1] -4.35% | [2] 1.7% | [3] -4.25% | [4] -5.6% | [5] 2.8% | [6] 17.4%

CC(C)c1cc(CN(C)C)c(O)c(C(C)(C)C)c1
inactive: [1] -25.4% | [2] 23.2% | [3] -43.5% | [4] -40% | [5] -14.3% | [6] -8.3%

Cc1cccc(C)c1NC(=O)C1=NC(=S)NC(c2ccccc2)C1c1nc2ccccc2s1 (stereo unspecified)
inactive: [1] -5.7% | [2] -19% | [3] -15.4% | [4] 10.2% | [5] -0.85% | [6] -1.1%

COC(=O)C1=C(C)NC(C)=C(C(=O)OC)C1c1ccc(NC(C)=O)cc1
inactive: [1] 4.7% | [2] -3.7% | [3] 13.3% | [4] -6.25% | [5] 5.25% | [6] 10.9%

CCc1ccc(CC)c(OC)c1
inactive: [1] 16.6% | [2] -1.8% | [3] 0.4% | [4] -27.2% | [5] -11.1% | [6] 18.7%

O=C(O[C@H]1[C@@H]2C=CO[C@@H](OC3OC(CO)C(O)C(O)C3O)[C@@H]2[C@@]2(CO)O[C@@H]12)c1ccc(O)c(O)c1 (stereo partly specified)
inactive: [1] -20.3% | [2] -40% | [3] -4.6% | [4] 3.1% | [5] -8.35% | [6] 0.4%

COC(=O)c1nc(N)nc(C(=O)OC)c1C(=O)c1ccc(Cl)c(Cl)c1
inactive: [1] -7.6% | [2] 7.15% | [3] -18.5% | [4] -5.05% | [5] 3.2% | [6] 10.6%

N#CC1(NC(=O)N(CCCl)N=O)CCCCC1
inactive: [1] 4.8% | [2] 1.25% | [3] -0.6% | [4] 5.65% | [5] 9.95% | [6] -27.9%

C=C(C)[C@@H]1CC[C@@H]2C(=CC[C@]3(C)C([C@H](C)CC/C=C(/C)C(=O)O)CC[C@@]23C)[C@@]1(C)CCC(=O)O (stereo partly specified)
inactive: [1] 15.6% | [2] -4.95% | [3] -0.85% | [4] 14.4% | [5] 4.05% | [6] -63.2%

O=C(Nc1ccn(C2CCC(COC(c3ccccc3)(c3ccccc3)c3ccccc3)O2)c(=O)n1)c1ccccc1 (stereo unspecified)
inactive: [1] 8.05% | [2] 19.4% | [3] 27.6% | [4] -25% | [5] -26.2% | [6] 16.9%

CCN1CCC(O)(C(C(=O)O)c2ccccc2)CC1 (stereo unspecified)
inactive: [1] 3.45% | [2] -27% | [3] -35% | [4] -28.8% | [5] -38.7% | [6] 2.4%

O=C(CN1C(=O)c2ccccc2C1=O)NC1(C(=O)O)CCCC1
inactive: [1] -3.25% | [2] -14% | [3] -27.9% | [4] -2.65% | [5] -30.8% | [6] -0.15%

CCC(C#N)(c1ccccc1)N(CCc1ccccc1)C(=O)c1ccccc1 (stereo unspecified)
inactive: [1] -5.8% | [2] -0.5% | [3] -12.9% | [4] -20.9% | [5] -13.2% | [6] -22.1%

CC1=CCC(C#N)N(C)C1c1ccccc1 (stereo unspecified)
inactive: [1] 2% | [2] -5.25% | [3] -13.4% | [4] -48.1% | [5] -12.3% | [6] 8.85%

CCCCC(CC)CN(CC(CC)CCCC)C(=O)C(C)OC(=O)C(CC)CCCC (stereo unspecified)
inactive: [1] 3.7% | [2] 6.1% | [3] 18% | [4] -4.3% | [5] 14.8% | [6] 16.9%
